# Sampled rows, rich in hits. Any-hit rate of the full collection: about 1.5%.
# CD11b adhes inh: inhibitors of human CD11b/CD18 binding to fibrinogen. AID 1497. P05107+P11215. K562 CD11b/CD18 adhesion to fibrinogen, ATPlite luminescence; Mn2+ added to activate the integrin. inhibition, % at 10 µM. hit rate 0.54% among 93,000;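 active means primary inhibition of 50% or more at 10 µM, then 40% or more on retest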
# GALR2 agonist: GALR2 (human) receptor agonism. O43603. GALR2-expressing cells, agonist activation read-out. activation, % (test concentration not listed). hit rate 0.48% among 140,000. AID 803; in the data active means activation above about 5%, passing the limit was not always enough;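 further: 0% = vehicle buffer wells and 100% = reference agonist at full effect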
# CD11b adhes enh: increases human CD11b/CD18 adhesion to fibrinogen; P05107+P11215; K562 CD11b/CD18 adhesion to fibrinogen, ATPlite luminescence; activation, % at 10 µM; hit rate 0.07% among 93,000; AID 1499;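 active means 10 µM primary screen giving 50% or more activity, confirmed by 40% or more on retest at that dose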
# S1P2 agonist: activates the human S1P2 receptor; hit rate 0.46% among 97,000; S1P2-expressing cell line, agonist reporter read-out; activation, % at 4.5 µM; AID 729; in the data active means activation above about 16%;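 further: 0% = vehicle low control and 100% = maximal reference agonist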
# Target sequence (O95136 whole entry, looked up): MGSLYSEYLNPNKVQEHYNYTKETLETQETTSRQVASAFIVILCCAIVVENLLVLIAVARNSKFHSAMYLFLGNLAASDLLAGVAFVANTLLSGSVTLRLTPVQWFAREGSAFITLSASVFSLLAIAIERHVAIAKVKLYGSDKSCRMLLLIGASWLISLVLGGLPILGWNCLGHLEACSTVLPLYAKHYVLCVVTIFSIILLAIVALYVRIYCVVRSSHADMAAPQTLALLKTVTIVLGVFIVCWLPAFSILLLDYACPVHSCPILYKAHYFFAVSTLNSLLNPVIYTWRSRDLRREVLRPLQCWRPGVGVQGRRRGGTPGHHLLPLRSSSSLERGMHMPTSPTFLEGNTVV
# S1P2 antag: blocks the human S1P2 receptor. O95136. cell-based S1P2 antagonist assay, inhibition at 5 uM. inhibition, % at 5 µM. hit rate 0.21% among 97,000. AID 736; in the data active means inhibition above about 45%;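 further: CRE beta-lactamase reporter cells expressing human S1P2 stimulated with S1P; 0% = agonist at EC80 alone and 100% = agonist plus reference antagonist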
# GALR2 antag: GALR2 (human) receptor antagonism. hit rate 0.39% among 140,000. O43603. inhibition, % at 4 µM. GALR2-expressing cells, antagonist mode. AID 828; in the data active means inhibition above about 27%;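 further: cells stimulated with galanin 1-16 at roughly its EC80; 0% = agonist challenge control and 100% = basal control without agonist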
# Starred values were filed as active, the others as inactive; x = not tested or not shown.
SMILES,CD11b adhes inh,GALR2 agonist,CD11b adhes enh,S1P2 agonist,S1P2 antag,GALR2 antag
CC(=O)OC1COC(N2CCc3cc(Br)c([N+](=O)[O-])cc32)C(OC(C)=O)C1OC(C)=O (stereo unspecified),-7.7,-2.4,-2.0,-3.5,-5.9,10.6
CCOC(=O)c1c(C)n(C)c2ccc(OCC(O)Cn3nc(C)cc3C)cc12 (stereo unspecified),-2.3,-0.4,-2.1,58.4*,-16.2,-7.0
CCCOc1ccccc1C1C(C(=O)OC)=CN(C(C)C)C=C1C(=O)OC,12.0,29.1*,-0.2,32.2*,-15.7,-12.4
CCOC(=O)CN(C(=O)CSc1nnc(COc2ccc(OC)cc2)n1C)c1ccccc1,-8.8,-1.8,2.3,96.0*,14.0,-3.5
COc1cc(/C=C2\SC(=Nc3ccccc3)N(CCc3c[nH]c4ccccc34)C2=O)ccc1OC(C)C(=O)O (stereo unspecified),x,1.2,x,x,x,-16.0
CCn1cc(C(=O)Nc2ccc3c(c2)OCCO3)c2cc(OC)c(OC)cc2c1=O,-3.8,-1.5,-3.7,29.3*,1.1,-7.1
CCCOc1ccc(C(=O)O/N=C(\CC)c2ccc(C)cc2)cc1,83.0,-0.1,-6.3,x,x,-8.9
Cc1nc([N+](=O)[O-])c(N2CCN(C)CC2)n1Cc1ccccc1,x,-3.1,x,-7.5,12.2,3.8
COc1ccccc1N=c1oc2cc(O)ccc2cc1C(N)=O,-0.7,20.3*,2.3,44.5*,-34.3,-46.0
O=C(OC1C2CCC1C1CN(CCc3ccccc3)CC12)c1ccccc1 (stereo unspecified),x,-0.1,x,x,x,8.9
CC(C)Cn1c(N)c(C(=O)COC(=O)CC23CC4CC(CC(C4)C2)C3)c(=O)n(C)c1=O,92.8,-2.0,-9.4,-2.3,59.4*,24.9
C(=N\Nc1nc(Nc2ccccc2)nc(N2CCOCC2)n1)/c1c[nH]c2ccccc12,x,-1.9,x,-7.6,46.6*,13.0
c1ccc(SCCOCCN2CCc3ccccc3C2)cc1,x,-1.0,x,x,x,13.3
CCOC(=O)c1c(NC(=O)c2cccc(N3C(=O)CCC3=O)c2)sc(C)c1C,-4.6,-2.2,7.0,16.1*,-10.3,3.1
CCn1cc(C(=O)NCc2ccc(C)o2)c2cc(OC)c(OC)cc2c1=O,8.9,-0.1,-3.2,17.4*,-21.7,-9.1
O=c1c(C(c2ccccc2)c2c(O)sc3ccccc3c2=O)c(O)sc2ccccc12,91.7*,-3.2,-6.4,-6.5,-6.6,17.5
CCOC(=O)c1c(NC(=S)NC(=O)c2ccc(Cn3cc(Cl)cn3)o2)sc2c1CCC(C)C2 (stereo unspecified),-1.5,-1.1,201.1*,-14.2,-3.6,3.6
COC(=O)C1=CN(C(C)C)C=C(C(=O)OC)C1c1cccc(OC)c1,-7.2,21.1*,3.8,12.5,-16.8,2.9
COc1ccc(-n2nnnc2S(=O)(=O)CC(=O)N2CCCCC2)cc1,18.9,-1.8,1.1,-9.6,52.6*,48.2*
O=c1c(-c2nc3ccccc3s2)cccn1Cc1ccc(Cl)cc1,x,68.5*,x,96.4*,-87.0,-3.9
Cc1cc(C)c(S(=O)(=O)N2CCCOC2CNC(=O)C(=O)NCc2ccncc2)c(C)c1 (stereo unspecified),x,-1.9,x,x,x,-2.6
Cn1c(-c2c(N)n(C3CCCC3)c3nc4ccccc4nc23)nc2ccccc21,-0.3,0.4,-2.4,-15.2,92.5*,20.9
O=C(NC1CCCCC1)c1sc(=S)n2c1[nH]c(=O)c1ccccc12,105.2*,-1.2,-9.9,-7.4,12.2,9.4
COc1cccc(-n2cnc3scc(-c4cccs4)c3c2=O)c1,0.5,-3.1,1.3,1.1,-42.4,4.9
Cc1cccc(C(=O)NNC2=C(C(=O)C(F)(F)F)CCC2)c1O,96.4*,-1.2,-7.3,-3.2,-8.3,-3.0
SMILES,CD11b adhes inh,GALR2 agonist,CD11b adhes enh,S1P2 agonist,S1P2 antag,GALR2 antag
O=C(CC(c1ccccc1)c1ccccc1O)NCc1ccccc1Cl (stereo unspecified),x,-0.4,x,x,x,-6.8
Cc1ccc(S(=O)(=O)c2nc(-c3cccs3)oc2NCCCN(C)C)cc1,x,-0.9,x,x,x,-5.9
COc1ccc(C(=O)/C=C/Nc2ccc([N+](=O)[O-])cc2C)cc1OC,0.6,0.2,53.3*,-5.8,-10.2,0.5
COc1ccccc1-c1nnc2sc(-c3ccc(N(C)C)cc3)nn12,14.8,3.0,15.1,x,x,29.4*
Cc1occc1C(=O)NN1C(=O)C2C3CCC(O3)C2C1=O (stereo unspecified),x,-2.7,x,x,x,7.8
COc1cc(C(=O)Nc2sc3c(c2C(=O)NCc2ccco2)CCCC3)cc(OC)c1OC,-4.4,0.1,0.5,23.5*,-21.0,-7.0
CN1CCc2nc3ccc(Cl)cc3c(-c3ccccc3Cl)c2C1,x,-1.0,x,x,x,-4.8
CCCCOc1ccccc1C1C(C(=O)OC)=CN(CC)C=C1C(=O)OC,x,15.7*,x,24.0*,-47.2,-6.7
CCCCOc1ccccc1C(=O)NCC(=O)O,17.8,-0.7,4.4,x,x,12.8
Cc1[nH]nc2c1/C(=N/O)CC(c1ccccc1)C2 (stereo unspecified),12.8,-1.2,-1.5,-4.9,6.8,9.6
c1ccc2nc3c(nc2c1)c1ccccc1n3CCN1CCOCC1,-33.6,0.0,5.3,2.9,-63.2,-11.6
COc1ccc(OC)c(NC(=O)CN(c2ccc(C)cc2)S(=O)(=O)c2c(C)noc2C)c1,-7.3,6.9*,-1.3,-7.2,-1.4,-9.6
O=C(CSc1ncc(-c2ccccc2)n1C1CCCC1)N1CCc2ccccc21,0.3,-2.2,-0.3,-0.9,3.8,6.9
O=C(O)CCCC(=O)N1CCN(c2nc(-c3ccccc3)c3ccccc3n2)CC1,-6.6,-1.2,-2.6,37.9*,-6.5,12.6
O=C(C1=NN(c2ccccc2)C2C(=O)N(c3ccccc3)C(=O)C12)c1ccccc1 (stereo unspecified),x,-1.8,x,x,x,18.7
Cc1cc(/C=N/n2cnnc2)c(C)n1-c1ccc(OCc2ccc(F)cc2)cc1,11.3,-0.3,0.4,-5.0,69.2*,7.1
O=C(Nc1ccc(-n2nncc2-c2ccco2)cc1)c1cc2ccccc2oc1=O,-7.3,1.2,168.4*,-7.2,12.7,-17.0
Cc1nc2ccccc2n1CSc1ccccc1,x,-1.5,x,x,x,8.6
Cc1cccc(/C=C/C(=O)c2cc(Br)ccc(=O)c2O)c1,85.3*,-0.9,-6.8,-4.5,-4.6,-2.1
COc1ccccc1N=c1oc2cc(O)ccc2cc1C(=O)NCC1CCCO1 (stereo unspecified),x,29.0*,x,16.0,-15.6,-15.4
CC/C(=N\OC(=O)c1ccc(OC(C)C)cc1)c1ccc(C)cc1,80.3*,-1.2,-6.8,-1.6,-5.4,2.2
Cc1nc2c(C(=O)NCCC(C)C)c[nH]n2c(=O)c1Cc1ccccc1F,80.8*,-2.6,-9.4,-5.9,-7.9,2.7
CCOC(=O)c1c(NC(=O)CSc2n[nH]c(-c3ccco3)n2)sc(C)c1C,12.2,-1.8,2.3,23.5*,-12.3,-6.3
COc1ccc(/C(C)=N/NC(=O)c2ccc(N(C)C)cc2)cc1,-10.3,-2.6,-3.4,-6.3,2.0,-3.0
Fc1ccc(NC(=S)Nc2ccccc2OC(F)F)cc1Cl,100.6*,-0.2,-10.3,x,x,6.5
O=C(NCC1CCCO1)c1sc(=S)n2c1[nH]c(=O)c1ccc(C(=O)N3CCCCC3)cc12 (stereo unspecified),6.9,-1.0,-1.4,-2.7,4.8,3.8
